Reference: PubChem BioAssay (EPA / NIEHS)
Records with an inconclusive call do not appear. Calls of active or inactive are those of the source. The calls were made as follows: active = hit-call score of the fitted dose curve at least 0.9, where 1 is the maximum; inconclusive = response in the unintended direction; inactive = score below 0.9.

Assays:
[1] = molecular target: Estrogen receptor (Homo sapiens) (UniProt P03372); experiment: OT_ER_ERaERa_1440: Odyssey Thera (OT) 24-hour HEK293T Protein-Complementation Assay for Estrogen Receptor-alpha/-alpha Homodimer (AID 2283349);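 also: hits raise fluorescence above DMSO for agonists and antagonists alike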
Procedure, shortened: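 Stably transfected HEK293T; ERα LBD homodimer PCA. 24 h dosing, fluorescence intensity read, gain-of-signal vs DMSO.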

[2] = molecular target: Estrogen receptor (Homo sapiens) (UniProt P03372); experiment: OT_ER_ERaERa_0480: Odyssey Thera (OT) 8-hour HEK293T Protein-Complementation Assay for Estrogen Receptor-alpha/-alpha Homodimer (AID 2283351);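 also: rise in fluorescence from reassembled reporter fragments on ERα LBD homodimer in nucleus or whole cell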
Procedure, shortened: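 HEK293T cells stably expressing a PCA pair of ER alpha LBD (residues 310-547) were dosed for 8 hours. The gain in fluorescence intensity, nuclear for agonists and whole-cell for antagonists, was measured by laser scanning cytometry against DMSO vehicle.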

[3] = molecular target: T1, Estrogen receptor (Homo sapiens) + Estrogen receptor beta (Homo sapiens) (UniProt P03372+Q92731); experiment: OT_ER_ERaERb_0480: Odyssey Thera (OT) 8-hour HEK293T Protein-Complementation Assay for Estrogen Receptor-alpha/-beta Heterodimer (AID 2283352)
Procedure, shortened: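 HEK293T cells expressing ER-alpha/ER-beta LBD fusions to complementary reporter fragments were dosed with compound for 8 hours. Heterodimer formation was read as increased nuclear (agonist) or nuclear plus cytoplasmic (antagonist) mean fluorescence intensity versus DMSO vehicle.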

[4] = molecular target: T1, Estrogen receptor (Homo sapiens) + Estrogen receptor beta (Homo sapiens); experiment: OT_ER_ERaERb_1440: Odyssey Thera (OT) 24-hour HEK293T Protein-Complementation Assay for Estrogen Receptor-alpha/-beta Homodimer (AID 2283356);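 also: heteromer of ER alpha and ER beta binding domains; hits raise reporter fluorescence and both agonists and antagonists give an increase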
Procedure, shortened: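 HEK293T cells stably expressing a PCA pair of ERα LBD (aa 310-547) and ERβ LBD (aa 263-489) were dosed for 24 h. Fluorescence intensity increase versus DMSO vehicle was fitted as gain-of-signal.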

[5] = molecular target: Estrogen receptor beta (Homo sapiens) (UniProt Q92731); experiment: OT_ER_ERbERb_0480: Odyssey Thera (OT) 8-hour HEK293T Protein-Complementation Assay for Estrogen Receptor-beta/-beta Homodimer (AID 2283357);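 also: active means signal gain over DMSO baseline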
Procedure, shortened: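 Fluorescence gain from complemented reporter fragments on ER-beta LBD homodimer in HEK293T was quantified against DMSO controls after 8 h treatment, fixation in 4% formaldehyde and Draq5 staining.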

[6] = molecular target: Androgen Receptor/SRC-1 Co-activator, AR (gene 367) (UniProt P10275); experiment: OT_AR_ARSRC1_0960: Odyssey Thera (OT) 16-hour HEK293T Protein-Complementation Assay for Androgen Receptor/SRC-1 Co-activator (AID 2283353);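 also: actives raise the signal above DMSO so potency reflects increased AR and SRC-1 complex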
Procedure, shortened: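 Endpoint is gain-of-signal N/C fluorescence ratio in the 488 nm channel versus DMSO, from at least 400 cells per image, measured 16 h post-dosing. Cells: HEK293T stably carrying split-Venus AR/SRC-1 complementation constructs.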

[7] = molecular target: Androgen Receptor/SRC-1 Co-activator, AR (gene 367) (UniProt P10275); experiment: OT_AR_ARSRC1_0480: Odyssey Thera (OT) 8-hour HEK293T Protein-Complementation Assay for Androgen Receptor/SRC-1 Co-activator (AID 2283354);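 also: hits raise the complementation signal above DMSO so AC50 marks enhancers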
Procedure, shortened: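 After 8 h dosing, stably expressing HEK293T cells with split-Venus AR/SRC-1 fusions were imaged (488, 635nm). The 488nm N/C ratio per image gave the endpoint, analysed in the positive direction against DMSO.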

[8] = molecular target: Bile acid receptor (Homo sapiens) (UniProt Q96RI1); experiment: NVS_NR_hFXR_Antagonist: NovaScreen (NVS) Nuclear Receptor Binding Assay for human Farnesoid X Receptor Antagonism (FXR) (AID 2283350)
Procedure, shortened: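 Antagonist-format time-resolved FRET binding assay with extracted human receptor protein, read 1 hour after compound addition. Compounds first screened at 25 uM in duplicate, then actives tested in concentration series, with loss of signal relative to DMSO.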

[9] = molecular target: Retinoic acid receptor alpha (Homo sapiens) (UniProt P10276); experiment: NVS_NR_hRAR_Antagonist: NovaScreen (NVS) Nuclear Receptor Binding Assay for human Retinoic Acid Alpha Receptor Antagonism (RAR) (AID 2283358)
Procedure, shortened: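 Chemicals were first tested in duplicate at 25 uM, then actives in concentration series, in a cell-free TR-FRET antagonist binding format. Measurements were taken 2 hours after dosing and loss of signal was evaluated against DMSO controls.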

[10] = molecular target: rat Mineralocorticoid Receptor (MR), Nr3c2 (gene 25672) (UniProt P22199); experiment: NVS_NR_rMR: NovaScreen (NVS) Nuclear Receptor Binding Assay for rat Mineralocorticoid Receptor (MR) (AID 2283355)
Method: NVS_NR_rMR is a biochemical, single-readout assay that uses extracted gene-proteins from Adrenalectomized rat brain supernatant in a tissue-based cell-free assay. Measurements were taken 24 hours after chemical dosing in a 96-well plate.NVS_NR_rMR is one of one assay component(s) measured or calculated from the NVS_NR_rMR assay. It is designed to make measurements of radioligand binding, a form of binding reporter, as detected with scintillation counting signals by Lysate-based radiodetection technology.Data from the assay component NVS_NR_rMR was analyzed into 1 assay endpoint. This assay endpoint, NVS_NR_rMR, was analyzed in the positive analysis fitting direction relative to DMSO as the negative control and baseline of activity. Using a type of binding reporter, loss-of-signal activity can be used to understand changes in the binding as they relate to the gene Nr3c2. Furthermore, this assay endpoint can be referred to as a primary readout, because the performed assay has only produced 1 assay endpoint. To generalize the intended target to other relatable targets, this assay endpoint is annotated to the nuclear receptor intended target family, where the subfamily is steroidal.
Binding assays used specific radioligands (tritiated, iodinated) with non-radioactive competitive displacement ligands in agonist or antagonist protocols (as indicated) and various reference compounds and inhibitors to titrate specific binding to receptors and transporters. Most enzyme assays (CYPs, kinases, phosphatases, proteases, HDACs) used recombinant protein and specific substrates (fluorescence mostly, some colorimetric and radioactive) and inhibitors, followed by a biochemical separation of substrate and product. All assays for the biochemical HTS were initially run in duplicate at a single concentration (10 uM for CYP450 assays and 25 uM for all others). […] Each assay was run with positive and negative controls, and concurrent controls on every plate. The follow-up (secondary) screen tested active chemical-pairs in concentration series, as well as a few additional assays not tested in the primary screen, some selected negative inactives, and several cases re-run in the concentration series for confirmatory purposes.

T1 sequence (P03372 whole entry, looked up, the tested form may be a part): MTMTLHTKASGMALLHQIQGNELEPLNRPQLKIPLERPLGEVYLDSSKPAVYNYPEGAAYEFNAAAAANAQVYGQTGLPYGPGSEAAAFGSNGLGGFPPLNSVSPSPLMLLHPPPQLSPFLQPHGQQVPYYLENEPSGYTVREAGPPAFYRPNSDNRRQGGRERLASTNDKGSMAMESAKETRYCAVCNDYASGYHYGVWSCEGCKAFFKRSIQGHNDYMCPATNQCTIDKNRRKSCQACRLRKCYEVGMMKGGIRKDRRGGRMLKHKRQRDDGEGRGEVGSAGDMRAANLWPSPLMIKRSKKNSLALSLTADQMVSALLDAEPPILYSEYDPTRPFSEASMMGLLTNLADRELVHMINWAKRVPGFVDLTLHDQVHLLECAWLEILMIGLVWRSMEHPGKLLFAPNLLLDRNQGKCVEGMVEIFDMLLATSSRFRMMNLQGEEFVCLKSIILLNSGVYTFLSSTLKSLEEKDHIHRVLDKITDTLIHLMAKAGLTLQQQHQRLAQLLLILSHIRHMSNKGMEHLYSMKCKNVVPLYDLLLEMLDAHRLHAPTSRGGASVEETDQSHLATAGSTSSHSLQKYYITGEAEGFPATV
T1 sequence (Q92731 whole entry, looked up, the tested form may be a part): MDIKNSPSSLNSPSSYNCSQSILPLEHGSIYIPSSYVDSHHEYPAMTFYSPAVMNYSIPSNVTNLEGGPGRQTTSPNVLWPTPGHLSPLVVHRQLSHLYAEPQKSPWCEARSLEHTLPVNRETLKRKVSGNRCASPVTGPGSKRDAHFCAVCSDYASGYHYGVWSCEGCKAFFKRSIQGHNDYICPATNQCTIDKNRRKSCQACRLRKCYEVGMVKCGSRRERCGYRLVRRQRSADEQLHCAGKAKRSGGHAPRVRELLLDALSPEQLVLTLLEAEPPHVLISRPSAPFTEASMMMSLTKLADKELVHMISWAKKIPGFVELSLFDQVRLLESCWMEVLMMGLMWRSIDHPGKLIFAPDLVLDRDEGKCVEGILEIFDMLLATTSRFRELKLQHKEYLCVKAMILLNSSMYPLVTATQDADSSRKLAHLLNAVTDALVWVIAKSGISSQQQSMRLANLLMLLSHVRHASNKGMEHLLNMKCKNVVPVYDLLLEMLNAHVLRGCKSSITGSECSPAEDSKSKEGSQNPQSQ
Chain of Estrogen receptor (Homo sapiens) (P03372 whole entry, looked up, the tested form may be a part): as the sequence (P03372 whole entry, looked up, the tested form may be a part) above
Chain of Estrogen receptor beta (Homo sapiens) (Q92731 whole entry, looked up, the tested form may be a part): as the sequence (Q92731 whole entry, looked up, the tested form may be a part) above
Chain of rat Mineralocorticoid Receptor (MR), Nr3c2 (gene 25672) (P22199 whole entry, looked up): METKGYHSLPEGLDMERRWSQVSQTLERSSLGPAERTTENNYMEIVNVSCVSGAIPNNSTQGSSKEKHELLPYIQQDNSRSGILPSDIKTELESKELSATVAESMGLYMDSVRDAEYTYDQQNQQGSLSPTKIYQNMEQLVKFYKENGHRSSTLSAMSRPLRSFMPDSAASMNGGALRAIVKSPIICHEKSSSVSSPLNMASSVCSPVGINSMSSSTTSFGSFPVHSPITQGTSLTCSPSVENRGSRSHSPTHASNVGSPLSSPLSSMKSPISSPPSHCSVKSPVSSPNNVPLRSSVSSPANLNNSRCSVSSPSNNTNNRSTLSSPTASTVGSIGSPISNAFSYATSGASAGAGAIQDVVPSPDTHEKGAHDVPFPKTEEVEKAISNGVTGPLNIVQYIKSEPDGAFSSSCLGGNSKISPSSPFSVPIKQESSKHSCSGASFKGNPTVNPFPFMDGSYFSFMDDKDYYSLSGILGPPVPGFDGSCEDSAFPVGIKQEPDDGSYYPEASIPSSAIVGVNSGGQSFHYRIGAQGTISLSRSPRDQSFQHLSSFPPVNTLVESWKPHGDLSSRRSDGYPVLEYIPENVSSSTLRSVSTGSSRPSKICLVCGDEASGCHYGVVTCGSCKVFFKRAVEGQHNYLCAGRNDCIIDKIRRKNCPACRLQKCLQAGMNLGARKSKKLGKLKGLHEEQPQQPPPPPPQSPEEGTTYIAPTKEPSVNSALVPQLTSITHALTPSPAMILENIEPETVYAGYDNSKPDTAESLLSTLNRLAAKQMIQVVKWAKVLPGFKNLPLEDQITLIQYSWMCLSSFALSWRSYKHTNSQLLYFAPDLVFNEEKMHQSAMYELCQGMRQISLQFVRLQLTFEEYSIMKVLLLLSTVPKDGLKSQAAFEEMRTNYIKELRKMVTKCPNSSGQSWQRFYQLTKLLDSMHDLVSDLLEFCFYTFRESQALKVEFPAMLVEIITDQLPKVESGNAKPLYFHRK
Chain of Retinoic acid receptor alpha (Homo sapiens) (P10276 whole entry, looked up): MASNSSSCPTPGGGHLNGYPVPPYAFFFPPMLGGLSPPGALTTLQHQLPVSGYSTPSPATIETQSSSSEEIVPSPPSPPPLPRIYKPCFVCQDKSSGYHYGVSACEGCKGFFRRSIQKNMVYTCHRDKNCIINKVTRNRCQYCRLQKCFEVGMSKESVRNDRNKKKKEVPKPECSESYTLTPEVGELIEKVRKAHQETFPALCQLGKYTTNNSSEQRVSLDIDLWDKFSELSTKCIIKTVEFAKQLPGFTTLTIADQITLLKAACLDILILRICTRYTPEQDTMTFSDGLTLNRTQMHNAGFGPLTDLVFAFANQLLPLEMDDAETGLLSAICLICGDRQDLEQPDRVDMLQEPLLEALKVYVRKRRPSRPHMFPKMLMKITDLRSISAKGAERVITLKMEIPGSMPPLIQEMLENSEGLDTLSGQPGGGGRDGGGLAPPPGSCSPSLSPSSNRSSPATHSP
Chain of Androgen Receptor/SRC-1 Co-activator, AR (gene 367) (P10275 whole entry, looked up, the tested form may be a part): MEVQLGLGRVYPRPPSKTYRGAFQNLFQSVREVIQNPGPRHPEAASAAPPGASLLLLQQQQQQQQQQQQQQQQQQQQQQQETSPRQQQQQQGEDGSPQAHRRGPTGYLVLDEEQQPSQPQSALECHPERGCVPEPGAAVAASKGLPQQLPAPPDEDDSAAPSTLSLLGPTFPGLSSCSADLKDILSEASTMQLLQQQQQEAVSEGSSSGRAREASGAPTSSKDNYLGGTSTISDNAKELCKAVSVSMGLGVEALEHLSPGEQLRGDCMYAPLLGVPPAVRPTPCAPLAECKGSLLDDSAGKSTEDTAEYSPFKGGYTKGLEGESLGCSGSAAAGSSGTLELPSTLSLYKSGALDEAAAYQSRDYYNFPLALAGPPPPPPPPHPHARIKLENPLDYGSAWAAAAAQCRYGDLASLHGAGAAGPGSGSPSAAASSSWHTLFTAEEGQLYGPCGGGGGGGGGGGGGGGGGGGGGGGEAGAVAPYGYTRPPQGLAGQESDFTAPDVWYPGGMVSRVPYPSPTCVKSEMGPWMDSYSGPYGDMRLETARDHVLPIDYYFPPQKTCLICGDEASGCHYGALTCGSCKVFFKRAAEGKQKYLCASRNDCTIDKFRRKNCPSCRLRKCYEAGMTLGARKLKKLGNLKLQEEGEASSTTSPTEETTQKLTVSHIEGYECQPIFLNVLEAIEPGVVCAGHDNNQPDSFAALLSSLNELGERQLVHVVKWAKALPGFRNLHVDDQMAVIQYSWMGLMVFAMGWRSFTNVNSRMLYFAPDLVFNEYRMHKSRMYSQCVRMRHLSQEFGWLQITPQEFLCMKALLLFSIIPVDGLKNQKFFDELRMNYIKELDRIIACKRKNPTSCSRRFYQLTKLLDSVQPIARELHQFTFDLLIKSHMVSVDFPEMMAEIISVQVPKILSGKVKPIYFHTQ
Chain of Bile acid receptor (Homo sapiens) (Q96RI1 whole entry, looked up): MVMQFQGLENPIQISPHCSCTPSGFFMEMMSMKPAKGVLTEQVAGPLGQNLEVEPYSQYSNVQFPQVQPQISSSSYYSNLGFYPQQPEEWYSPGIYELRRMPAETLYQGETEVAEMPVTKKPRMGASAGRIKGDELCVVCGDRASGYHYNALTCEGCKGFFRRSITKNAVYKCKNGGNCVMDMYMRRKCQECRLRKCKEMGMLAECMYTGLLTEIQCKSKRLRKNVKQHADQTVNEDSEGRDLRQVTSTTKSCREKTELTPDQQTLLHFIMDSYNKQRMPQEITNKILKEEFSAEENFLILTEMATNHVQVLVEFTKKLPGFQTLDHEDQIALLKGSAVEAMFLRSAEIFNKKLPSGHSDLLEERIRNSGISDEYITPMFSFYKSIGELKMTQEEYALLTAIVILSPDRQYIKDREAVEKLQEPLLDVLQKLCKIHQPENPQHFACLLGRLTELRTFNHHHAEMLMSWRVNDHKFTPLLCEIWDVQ

Oc1c(Br)cc(Br)cc1Br
outcome [1]: inactive | outcome [2]: inactive | outcome [3]: inactive | outcome [4]: inactive | outcome [5]: inactive

CCCCCCCCCCCCN(C)C
outcome [1]: inactive | outcome [2]: inactive | outcome [3]: inactive | AC50 [4]: 73.9 µM (active) | AC50 [5]: 76.5 µM (active)

Cc1cc(Cl)ccc1OC(C)C(=O)O (centres undefined)
outcome [1]: inactive | outcome [2]: inactive | outcome [3]: inactive | outcome [4]: inactive | outcome [5]: inactive

O=[N+]([O-])c1ccc(Cl)c([N+](=O)[O-])c1
outcome [2]: inactive | AC50 [6]: 9.86 µM (active) | AC50 [7]: 15 µM (active)

O=C(O)C1(c2ccc3c(c2)OC[C@H](Cc2ccc(-c4ccccc4)cc2)[C@H]3O)CCCC1
outcome [8]: inactive

CCOc1ccc(N)cc1
outcome [1]: inactive | outcome [2]: inactive | outcome [3]: inactive | outcome [4]: inactive | outcome [5]: inactive

C=CCN=C=S
outcome [1]: inactive | outcome [2]: inactive

CC(O)(CS(=O)(=O)c1ccc(F)cc1)C(=O)Nc1ccc(C#N)c(C(F)(F)F)c1 (centres undefined)
outcome [1]: inactive | outcome [2]: inactive | outcome [3]: inactive | AC50 [4]: 5.63 µM (active) | outcome [5]: inactive

CNC(=O)O/N=C/C(C)(C)S(C)(=O)=O
outcome [1]: inactive | outcome [2]: inactive | outcome [3]: inactive | outcome [6]: inactive | outcome [4]: inactive | outcome [5]: inactive

O=C(O)COc1ccc(Cl)cc1
outcome [1]: inactive | outcome [2]: inactive | outcome [3]: inactive | outcome [4]: inactive

O=C(CCl)Nc1ccccc1
outcome [1]: inactive | outcome [2]: inactive | AC50 [6]: 28.2 µM (active) | AC50 [7]: 59.5 µM (active) | outcome [4]: inactive

N#CCCC(Br)(C#N)CBr (centres undefined)
outcome [3]: inactive | AC50 [4]: 11.8 µM (active)

O=C(NC(=O)c1c(F)cccc1F)Nc1ccc(Cl)cc1
outcome [1]: inactive | outcome [2]: inactive | outcome [3]: inactive | outcome [4]: inactive

O=CCCl
outcome [1]: inactive | outcome [2]: inactive | outcome [3]: inactive | outcome [4]: inactive | outcome [5]: inactive

N#Cc1cccnc1
outcome [1]: inactive | outcome [2]: inactive | outcome [5]: inactive

CC(=Cc1ccccc1)[N+](=O)[O-]
outcome [1]: inactive | outcome [2]: inactive | outcome [3]: inactive | AC50 [6]: 16.7 µM (active) | AC50 [7]: 18 µM (active) | outcome [4]: inactive | outcome [5]: inactive

CCOCn1c(-c2ccc(Cl)cc2)c(C#N)c(Br)c1C(F)(F)F
AC50 [1]: 12.4 µM (active) | outcome [2]: inactive | AC50 [3]: 16.9 µM (active) | AC50 [4]: 12.4 µM (active) | AC50 [5]: 17.3 µM (active)

CCCSP(=S)(OCC)Oc1ccc(SC)cc1 (centres undefined)
outcome [1]: inactive | outcome [2]: inactive | AC50 [3]: 22.7 µM (active) | AC50 [4]: 24.1 µM (active) | outcome [5]: inactive

CCC[CH2][Sn]([Cl])([Cl])[CH2]CCC
outcome [1]: inactive | outcome [2]: inactive | outcome [3]: inactive | outcome [4]: inactive | outcome [5]: inactive | outcome [9]: inactive

CC(C)=CC1C(C(=O)OCc2cccc(Oc3ccccc3)c2)C1(C)C (centres undefined)
outcome [1]: inactive | outcome [2]: inactive | outcome [3]: inactive | outcome [4]: inactive | outcome [5]: inactive

O=C1c2ccccc2C(=O)C1C(=O)C(c1ccccc1)c1ccc(Cl)cc1 (centres undefined)
outcome [1]: inactive | outcome [2]: inactive | outcome [6]: inactive | AC50 [7]: 30 µM (active)

CC(C)N(C(=O)CCl)c1ccccc1
outcome [1]: inactive | outcome [2]: inactive | outcome [3]: inactive | AC50 [6]: 45.7 µM (active) | outcome [7]: inactive | outcome [4]: inactive | outcome [5]: inactive

O=C(NC(=O)c1c(F)cccc1F)Nc1cc(Cl)c(OC(F)(F)C(F)C(F)(F)F)cc1Cl (centres undefined)
outcome [1]: inactive | outcome [2]: inactive | outcome [3]: inactive | outcome [6]: inactive | outcome [7]: inactive | AC50 [4]: 50.2 µM (active) | outcome [5]: inactive

CCN(CCO)CCO
outcome [1]: inactive | outcome [2]: inactive | outcome [3]: inactive | outcome [4]: inactive

O=S1(=O)OC(c2cc(Br)c(O)c(Br)c2)(c2cc(Br)c(O)c(Br)c2)c2ccccc21
outcome [1]: inactive | outcome [2]: inactive | AC50 [3]: 15.2 µM (active) | outcome [6]: inactive | outcome [7]: inactive | outcome [4]: inactive | AC50 [5]: 46.5 µM (active)

N#CCC#N
outcome [1]: inactive | outcome [2]: inactive | outcome [3]: inactive | outcome [6]: inactive | outcome [7]: inactive | outcome [4]: inactive | outcome [5]: inactive

O=S1OC[C@@H]2[C@H](CO1)[C@]1(Cl)C(Cl)=C(Cl)[C@@]2(Cl)C1(Cl)Cl (some centres undefined)
outcome [1]: inactive | outcome [2]: inactive | outcome [6]: inactive | outcome [7]: inactive

CCCCCCCCCCCCc1cccc(S(=O)(=O)O)c1
AC50 [9]: 22.5 µM (active)

O=C(O)COc1cc(Cl)c(Cl)cc1Cl
outcome [6]: inactive | outcome [7]: inactive

Cc1cc(C)cc(C)c1
outcome [5]: inactive

O=c1oc2ccccc2c(O)c1C(CC(O)c1ccc(-c2ccc(Br)cc2)cc1)c1ccccc1 (centres undefined)
outcome [10]: inactive

Cc1cc(Cl)ccc1OCCCC(=O)O
outcome [6]: inactive | outcome [7]: inactive | outcome [5]: inactive

CCOP(=O)(OCC)OC(=CCl)c1ccc(Cl)cc1Cl
outcome [10]: inactive

Clc1cccc(Cl)c1Cl
outcome [9]: inactive

CCC[CH2][Sn]([CH2]CCC)([CH2]CCC)[CH2]CCC
outcome [5]: inactive

CN(N=O)C(N)=O
outcome [5]: inactive

Oc1cc(Cl)c(Cl)cc1Cl
AC50 [5]: 43.8 µM (active)

C=CC(Cl)CCl (centres undefined)
outcome [6]: inactive | outcome [7]: inactive | outcome [5]: inactive

O=C(CBr)c1ccc(O)cc1
outcome [5]: inactive

Cc1cc(C(C)(C)c2ccc(O)c(C)c2)ccc1O
outcome [10]: inactive

CC(C)(C)c1ccccc1O
AC50 [5]: 50 µM (active)

Nc1ccc(N)cc1
outcome [5]: inactive

O=C(N[C@H]1CN2CCC1CC2)c1ccc2c(c1)OCCO2
outcome [6]: inactive | outcome [7]: inactive | outcome [5]: inactive

CCOP(=S)(OCC)O/N=C(\C#N)c1ccccc1
AC50 [5]: 26.9 µM (active)

Oc1c(Cl)cc(Cl)cc1Cl
outcome [5]: inactive

CC1(C)[C@H](C(=O)O[C@H](C#N)c2cccc(Oc3ccccc3)c2)[C@@H]1/C=C(\Cl)C(F)(F)F
outcome [5]: inactive

Cc1cc(Cl)ccc1O
AC50 [5]: 66.5 µM (active)

O=[N+]([O-])c1ccccc1O
outcome [5]: inactive

Nc1ncn[nH]1
outcome [5]: inactive

COCCl
outcome [6]: inactive | outcome [5]: inactive

CC(C=O)Cc1ccc2c(c1)OCO2 (centres undefined)
outcome [10]: inactive

COc1nn(C(=O)NS(=O)(=O)c2ccccc2OC(F)(F)F)c(=O)n1C
outcome [5]: inactive

Clc1cccc(Cl)c1
outcome [10]: inactive | outcome [5]: inactive

COC(=O)Nc1cccc(OC(=O)Nc2cccc(C)c2)c1
outcome [5]: inactive
